The panel holds about 83,000 compounds, 20% with a hit somewhere; the sample as a whole holds those more often.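 Testing used 96-well plates and a 48-hour single-concentration exposure. Example: -40 means 40% of the starting cells died.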 Unmarked numbers belong to inactive results. Active and inactive are the calls of the source. The calls were made as follows: active = growth percent below 10; inactive = the rest.

The assay deals with SNB-75 CNS. Kind of assay: NCI-60 one-dose screen, 48 h (100 = growth as untreated, 0 = no growth, -100 = all killed). Conditions: 10 µM unless noted.
As to `Cc1c(F)cccc1NC(=O)c1sc2nc3c(cc2c1N)CCCCC3`, the growth was 76.2%.

Consider `O=C(Nc1cccc([N+](=O)[O-])c1)Nc1cccc([N+](=O)[O-])c1`, for which the growth is 107%.

On to `O=C(N/N=C1\SCC(=O)N1c1ccccc1)c1cc(-c2cc3ccccc3o2)nn1-c1ccccc1`, for which the growth was 101%.

For `COc1cc(-c2nc(N)n(CC(=O)Nc3ccc(/C(C)=N\O)cc3)n2)cc(OC)c1OC`, the growth was 74.1%.

As for `O=C(Cn1c2ccccc2c2ccncc21)N/N=C/c1c[nH]c2ccccc12`, the growth is 31%.

Consider `CCCN1C(=O)CSC1=Nc1ccc2cc3ccc(N=C4SCC(=O)N4CCC)cc3nc2c1`, for which the growth was 29.6%.

With `CCc1cccc(C)c1NC(=O)c1sc2nc3c(cc2c1N)CCCCC3`, the growth was 6.57% (active).

Take `NC(=S)NNC1CCCCC1`: the growth was 91.5%.

For `CC(C)(C)C(=O)Nc1nc2c(s1)CCc1ccn(S(=O)(=O)c3ccccc3)c1-2`, the growth was 89.6%.

Regarding `Nc1ncnc2c1c(-c1ccc(Oc3ccccc3)cc1)nn2C[C@@H]1SSC[C@H]1O`, the growth is 2.29% (active).

As to `Cc1ccc[n+](CC(=O)c2cccc3ccccc23)c1`, the growth was 96.2%.
